TbPYK inhibitor = qHTS of Trypanosoma Brucei Inhibitors | AID 624173, 2012 | TbPYK enzyme, Kinase-Glo Plus ATP luminescence, 45 min | pyruvate kinase (Trypanosoma brucei), Q57TT1 | Potency, µM (doses to about 76.8 µM), without a hit: at the top dose activity, negative = inhibition, usual class: inhibitors | 0.12% of 410,000 active; also: potency is read from the fitted curve at half-maximal effect; % is scaled to controls: 0 for no effect and ±100 for the full control effect; nearly all actives have a fitted effect of over 50% in size
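Screened from lowest to highest concentration, compounds were pinned into TbPYK/substrate mixtures, and ADP (130 uM final) was added. Plates sat at room temperature for 45 min prior to Kinase-Glo Plus detection by luminescence.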
Giardia FBPA inh = qHTS Assay for Inhibitors of Fructose-1,6-bisphosphate Aldolase from Giardia Lamblia. AID 2451, 2010. 0.71% of 290,000 active. Potency, µM (titrated, usually from 59.6 µM), without a hit: at the highest dose activity, negative = inhibition, usual class: inhibitors. A8B2U2. purified Giardia FBPA; also: potency is read from the fitted curve at half-maximal effect; % is scaled to controls: 0 for no effect and ±100 for the full control effect; nearly all actives have a fitted effect of over 55% in size
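Giardia FBPA (40 nM reagent) was preincubated 10 min at RT with compound (up to 57.5 uM final), then substrate plus GAPDH/TPI/NAD/arsenate coupling system with diaphorase/resazurin was added; resorufin fluorescence (525/598 nm) was read after 20 min.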
Shiga inhibitor = A qHTS for Small Molecule Inhibitors of Shiga Toxin; Vero cells, Shiga toxin protein synthesis inhibition reporter; inhibition, % at 38.7 µM; 9.2% of 290,000 active; AID 2315, 2010; in the data active = inhibition mostly above about 28%, no sharp cut-off; inactive = mostly below about 43%; also: 0% is about no effect
RE007 growth inh = qHTS Assay for Inhibitors of the HIV-1 protein Vpr. S. pombe RE007 Vpr strain, BacTiter-Glo ATP luminescence, 24 h. Potency, µM (titrated, usually from 92.2 µM), without a hit: at the highest dose activity change, negative = less growth, most hits filed as inhibitors. 0.21% of 360,000 active; active = well fitted falling curve with a large enough effect; inconclusive = small, poorly fitted or top-dose-only effect; inactive = no such curve, though single readings can be large or run the other way; also: potency is read from the fitted curve at half-maximal effect; % is scaled to controls: 0 for no effect and ±100 for the full control effect; nearly all actives have a fitted effect of over 50% in size
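Fission yeast strain RE007, carrying one chromosomally integrated HIV-1 vpr copy, was seeded at OD 0.01 in PMG+AL medium with 23 nL pinned compound. After 24 h at 30 °C and 99% humidity, viability was read by BacTiter-Glo luminescence.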
LmPK inhibitor = qHTS Assay for Inhibitors of Leishmania Mexicana Pyruvate Kinase (LmPK). purified LmPK, Kinase-Glo ATP luminescence, 1 h. 0.37% of 290,000 active. AID 1721, 2009. Q27686. Potency, µM (doses to about 57.5 µM), inactives show at the highest dose activity change, negative = inhibition, actives largely listed as inhibitors; also: potency is read from the fitted curve at half-maximal effect; % is scaled to controls: 0 for no effect and ±100 for the full control effect
Target sequence (Q27686 whole entry, looked up): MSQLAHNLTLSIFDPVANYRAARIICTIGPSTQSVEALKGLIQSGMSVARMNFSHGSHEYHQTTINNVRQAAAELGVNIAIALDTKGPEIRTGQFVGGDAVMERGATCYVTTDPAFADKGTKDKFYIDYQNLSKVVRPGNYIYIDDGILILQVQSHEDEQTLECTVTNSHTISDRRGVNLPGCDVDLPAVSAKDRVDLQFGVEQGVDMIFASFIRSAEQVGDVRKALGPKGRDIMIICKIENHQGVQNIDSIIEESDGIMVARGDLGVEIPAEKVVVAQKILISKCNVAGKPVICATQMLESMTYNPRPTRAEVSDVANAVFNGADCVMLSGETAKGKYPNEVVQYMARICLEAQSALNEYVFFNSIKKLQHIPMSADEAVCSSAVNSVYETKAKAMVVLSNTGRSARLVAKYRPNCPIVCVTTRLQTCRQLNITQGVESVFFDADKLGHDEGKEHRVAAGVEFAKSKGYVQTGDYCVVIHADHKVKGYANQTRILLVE
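Screened at intermediate enzyme activity to detect both inhibitors and activators: LmPK at 0.1 nM, with a 0.5 nM enzyme column as activation reference. PEP 0.5 mM, ADP 0.1 mM; ATP detected by luminescence after 1 h.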
CHX counter = Cycloheximide Counterscreen for Small Molecule Inhibitors of Shiga Toxin; cell reporter, cycloheximide protein synthesis inhibition counterscreen; max response, %; 12% of 300,000 active; in the data active = max response mostly above about 13%, no sharp cut-off; inactive = mostly below about 14%; also: read at 38.3 µM for the half of the compounds with a filed dose; 0% is about no effect
An asterisk follows results filed as active; ? = inconclusive; . = not tested or not shown; + = active, no number; [ ] = remark or other dose. Only a selection was taken, and hits are over-represented in it overall. Unless noted, calls follow the shape of the dose curve; as a rule, active = well fitted curve in the direction sought with a large enough effect; inconclusive = small, poorly fitted or top-dose-only effect, or another doubt; inactive = no such curve, though single readings can be large; an effect the other way counts as inactive or inconclusive.

SMILES	TbPYK inhibitor	Giardia FBPA inh	Shiga inhibitor	RE007 growth inh	LmPK inhibitor	CHX counter
C#CCNC(=O)c1cc(-c2ccccc2)sc1N	.	.	.	-4%	.	.
C=CCNc1nc(N)c(C(=O)Nc2cc(C)on2)s1	-1%	?	38*	-1%	-25%	19*
COc1ccc(NC(=O)c2cnc[nH]2)cc1	-13%	.	.	.	.	.
CCCCCCCCCCCCCCCCCCCCCCCCCCCCCC	.	5%	-3	.	.	-3
O=C(CSc1ncccc1C(=O)O)c1ccc2ccccc2c1	-11%	16%	100*	-1%	-12%	45*
CC(C)CC(=O)NCC(c1ccc2c(c1)OCO2)N1CCN(c2ccccc2F)CC1 (centres undefined)	-6%	.	.	.	.	.
O=C(N/N=C/c1cccnc1)c1ccc2c(c1)OCCO2	6%	-2%	42*	-6%	-9%	42*
Cc1cc(C)n2nc(C(=O)Nc3ccc(S(=O)(=O)N4CCCC4)cc3)nc2n1	2%	2%	2	-15%	-2%	2
CC(C)c1nc2cc(C(=O)N(C)Cc3ccc(F)cc3)ccc2o1	0%	.	80*	7%	-11%	43*
CCCCOc1ccc(C(=O)NCCc2ccccc2)cc1	6%	-1%	91*	5%	0%	42*
COc1ccc(CNC(=O)c2cc(-c3ccco3)on2)cc1	-5%	0%	11	11%	1%	9
Cc1nn(CC(=O)NC2(C)CCS(=O)(=O)C2)c(C)c1S(=O)(=O)N(C)C (centres undefined)	6%	.	.	-1%	.	.
Cc1cccc(OCC(=O)O/N=C(\N)c2ccccn2)c1	-1%	0%	62*	-10%	-11%	52*
Cc1nc(SCc2ccccc2)c2ccsc2n1	6%	1%	-5	4%	0%	-1
Cc1ccc(SCc2nc3ncccn3c2Br)cc1	2%	-9%	37	12%	5%	28*
C/C(=N\NC(=S)Nc1ccc(F)cc1)c1ccc2c(c1)OCCO2	-8%	21%	66*	-29%	3%	28*
O=C1CC(N2CCC(c3nc4ccccc4o3)CC2)C(=O)N1c1ccc(F)cc1 (centres undefined)	6%	2%	-5	?	3%	-6
COc1ccc(-n2c(=O)c3sc4ccccc4c3n(C)c2=O)cc1	4%	.	.	.	.	.
COCCCN(C(C)=O)c1nc(-c2ccccc2)cs1	-5%	-14%	81*	-15%	0%	39*
COc1ccc(-c2c(C)oc3cc(O)cc(O)c3c2=O)cc1OC	1%	5%	39	0%	7%	-1
COc1ccccc1NC(=O)NC(=O)c1ccccc1	-5%	1%	59*	22%	-5%	23*
O=C(O)c1ccc(S(=O)(=O)N[C@H](Cc2ccccc2)C(=O)O)cc1	.	0%	-5	.	.	-7
Clc1ccc(OCCSc2ncccn2)cc1	-25%	-1%	117*	-10%	1%	55*
CCC(=O)N1CCC(c2ccc(OC)cc2)=N1	-1%	2%	38*	-10%	-5%	36*
Cc1ccc(NC(=S)N(CCC(C)C)C(C)c2ccncc2)c(Cl)c1 (centres undefined)	-1%	1%	35	-16%	2%	23*
SMILES	TbPYK inhibitor	Giardia FBPA inh	Shiga inhibitor	RE007 growth inh	LmPK inhibitor	CHX counter
Cc1cc(Nc2ccc(C)c(Cl)c2)n2nc(Cc3ccccc3)nc2n1	2%	.	.	.	.	.
O=c1c2ccccc2n2c(-c3ccccc3F)nnc2n1CCc1ccccc1	6%	.	.	.	.	.
Cc1cc(C)cc(NC(=O)c2cccc(NC(=O)c3ccco3)c2)c1	3%	.	.	?	.	.
CSCC[C@H](NC(=O)[C@H](CC(C)C)NC(=O)CNC(=O)[C@@H]1CCCN1C(=O)[C@H](Cc1ccccc1)NC(=O)[C@H](Cc1ccccc1)NC(=O)[C@H](CC(=O)O)NC(=O)[C@H](Cc1cnc[nH]1)NC(=O)[C@H](CCSC)NC(=O)[C@@H](N)CC(=O)O)C(N)=O	.	0%	-6	.	.	-4
O=C(NC(=S)NCCC1=CCCCC1)c1ccccc1Br	-11%	-1%	9	-14%	4%	27*
Cc1cc(C)n(CCc2nc(-c3ccc(F)cc3)cs2)n1	3%	-13%	78*	-2%	-5%	36*
Cc1cc(/C=C2/NC(=O)N(c3ccccc3)C2=O)c(C)n1-c1cccnc1	-4%	-10%	91*	47%	-1%	59*
O=C(Nc1ccc(NC(=O)c2ccco2)c(Cl)c1)c1ccc2c(c1)OCCO2	-10%	-3%	64*	8%	2%	27*
O=C(Cc1ccccc1Cl)N/N=C/c1cccnc1	-3%	.	-25	1%	-5%	1
O=C(NCC1COc2ccccc2O1)c1ccccc1 (centres undefined)	2%	9%	103*	18%	0%	50*
COc1cc(C=O)c([N+](=O)[O-])cc1OC	.	5µM*	.	.	.	.
COc1ccc(-c2ccc(C(=O)NCCc3ccccc3)c3occc23)c(C)c1	8%	.	.	-10%[18.4 µM]	.	.
O=C(Nc1ccccc1)c1cccn(Cc2ccccc2)c1=O	-1%	5%	98*	-14%	-2%	34*
Cc1c(Cl)cnc(NC(=O)COC(=O)c2ccc3ncsc3c2)c1Cl	-2%	11%	60*	-8%	1%	34*
CC(C)=NNc1nc(-c2ccccc2)c(C)s1	-8%	-9%	104*	-5%	7%[11.5 µM]	36*
CCn1c2ccccc2c2cc(NC(=O)COc3cc(C)ccc3C)ccc21	2%	.	.	.	.	.
Cc1cc(NC(=O)c2ccc(-c3ccccc3[N+](=O)[O-])o2)no1	-7%	.	.	-3%	.	.
CCN1CCN(Cc2ccc(NC(=O)Nc3ccccc3)cc2)CC1	-7%	2%	+	-4%	-5%	46*
O=C(N/N=C/c1ccc(Cl)cc1)c1sccc1OCc1ccc(F)cc1	0%	2%	-2	5%	8%	27*
Oc1c(C(c2ccc(Cl)cc2)N2CCC3(CC2)OCCO3)sc2nc(-c3ccco3)nn12 (centres undefined)	0%	.	.	.	.	.
Cn1/c(=N\NC(=O)C2CCCCC2)sc2ccccc21	-1%	0%	56*	-9%	-2%	37*
O=C(Nc1csc([N+](=O)[O-])c1)Nc1ccccc1Cl	-1%	-9%	54*	-12%	-5%	36*
COc1cccc(CCNC(=O)c2ccc(C#N)cc2)c1	1%	-6%	38*	-1%	3%	21*
CSc1ccccc1C(=O)NC1CCSc2ccccc21 (centres undefined)	1%	-11%	25	4%	1%	9
CCOC(=O)Cn1ncc(-c2ccccc2)c1N	-3%	2%	68*	0%	-2%	29*

Bioassay records (PubChem)
